The list is not random: actives were taken first. Their share in the collection is about 21%.
Pf growth 48h: P. falciparum growth inhibition at 48 hours (one generation); P. falciparum luciferase growth in erythrocytes, 48 h; Potency, µM (series often up to 28.7 µM), for the others: top-dose activity change, negative = inhibition, hits mostly inhibitors; actives 5.9% (n = 310,000); active = well fitted inhibition curve with a large enough effect; inconclusive = small, poorly fitted or top-dose-only effect, or another doubt; inactive = no such curve, though single readings can be large or run the other way; also: potency is read from the fitted curve at half-maximal effect; % is scaled to controls: 0 for no effect and ±100 for the full control effect
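Luciferase-expressing parasites in RBCs, 2% Hct / 0.1% parasitemia final; RPMI 1640 + 0.5% Albumax; 37 C, 5% CO2, one generation; luminescence read-out, lower signal = inhibition.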
SARS PLpro yeast: SARS-CoV PLP inhibition in yeast; S. cerevisiae expressing SARS-CoV PLpro, growth rescue; Potency, µM (doses to about 32.9 µM), for the others: at the highest dose activity, positive = growth rescue, actives largely listed as activators; actives 0.19% (n = 330,000); also: potency is read from the fitted curve at half-maximal effect; 0% is about no effect; nearly all actives have a fitted effect of over 55% in size
Pf growth 96h: P. falciparum growth inhibition at 96 hour, primary screen for plastid delayed-death inhibitors. P. falciparum luciferase reporter growth, 96 h. Potency, µM (doses to about 28.7 µM), without a hit: top-dose activity change, negative = inhibition, usual class: inhibitors. actives 6.9% (n = 320,000). AID 504834; active = well fitted inhibition curve with a large enough effect; inconclusive = small, poorly fitted or top-dose-only effect, or another doubt; inactive = no such curve, though single readings can be large or run the other way; also: potency is read from the fitted curve at half-maximal effect; % is scaled to controls: 0 for no effect and ±100 for the full control effect
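Erythrocytes infected with luciferase-expressing P. falciparum were dispensed at 2% hematocrit and 0.05% parasitemia (final), then incubated with compounds 96 hours at 37 C in 5% CO2. Luminescence after detection reagent addition reported growth.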
Shiga inhibitor: Shiga toxin inhibition; Vero cells, Shiga toxin protein synthesis inhibition reporter; inhibition, % at 38.7 µM; actives 9.2% (n = 290,000); AID 2315; in the data active = inhibition mostly above about 28%, no sharp cut-off; inactive = mostly below about 43%; also: 0% is about no effect
CHX counter: counter-screen for Shiga toxin inhibitors: cycloheximide protein synthesis inhibition | cell reporter, cycloheximide protein synthesis inhibition counterscreen | actives 12% (n = 300,000) | AID 2314 | max response, %; in the data active = max response mostly above about 13%, no sharp cut-off; inactive = mostly below about 14%; also: read at 38.3 µM for the half of the compounds with a filed dose; 0% is about no effect
NS1 inh: blocks influenza NS1 protein function. Potency, µM (top dose mostly 46.1 µM), for the others: at the top dose activity, positive = more growth. actives 0.4% (n = 270,000). AID 2326; also: potency is read from the fitted curve at half-maximal effect; actives are rising curves; nearly all actives have a fitted effect of over 50% in size
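In this qHTS, NS1 from influenza A is expressed in budding yeast, where it slows growth. Cells are switched from glucose to 2% galactose medium (pH 6.0, -URA), treated with compound, and growth recovery is read at OD600.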
The depositor's hits bear a star; i = inactive; ? = inconclusive; / = no result given; [ ] = remark or other dose. Unless noted, calls follow the shape of the full dose curve.

SMILES | Pf growth 48h | SARS PLpro yeast | Pf growth 96h | Shiga inhibitor | CHX counter | NS1 inh
Cc1ccc(NC(=O)c2c(F)cccc2Cl)cc1S(=O)(=O)N1CCOCC1 | ? | 1% | ? | / | / | /
OCCSCc1ccccc1 | / | / | / | / | / | -1%
CCOCCCn1c(C)nc2c(c1=O)c1nc3ccccc3nc1n2CCC1=CCCCC1 | ? | ? | 2.6µM* | 21 | 1 | ?
Cc1ccnc(SCc2ccc([N+](=O)[O-])cc2)n1 | 80% | -2% | ? | 46 | 17* | 2%
O=c1c2ccccc2nnn1Cc1ccccc1 | 42% | -2% | 2% | 30 | -2 | -4%
CC(=O)N1CCN(c2ccccc2NC(=O)COc2ccc(Cl)cc2Cl)CC1 | 10µM* | -5% | / | -10 | -2 | -68%
Cc1nc2ccccc2c(=O)n1Nc1cccc(Cl)c1 | 2.9µM* | 26% | 5.9µM* | 20 | -5 | 6%
O=C1c2ccccc2CCC12N=NCC2c1ccc(Cl)cc1 (stereo unspecified) | 10µM* | -17% | ? | -1 | -2 | -61%
O=C(NCCc1csc(-c2ccccc2)n1)c1ccco1 | ? | -4% | 21% | 41 | 13 | -42%
COCc1cc(C)nc(Nc2ccccc2OC)c1C#N | -2% | -3% | -18% | -1 | -3 | -7%
Cc1ccc(N2CC(C)Cn3c2nc2c3c(=O)n(CC(=O)OCc3ccccc3)c(=O)n2C)cc1C (stereo unspecified) | ? | 2% | 10µM* | -4 | -2 | -39%
CNc1nc(-c2c(C)n(C)c3ccc(OC)cc23)cs1 | 18%[0.00184 µM] | -5% | ? | -6 | -2 | 8%
CCC(=O)NNc1ncnc2c1cnn2-c1cccc(C)c1 | 7% | 1% | 25% | 16 | 7 | /
Cc1cc(NC(=O)c2ccc(Cl)cc2Cl)no1 | 171% | 1% | 3.7µM* | / | 42* | 13%
CC1(C)C(=O)Nc2ccccc2N1C(=O)COC(=O)c1cccnc1 | ? | -9% | ? | / | / | /
c1ccc(C[C@H]2CNCCN2CCc2cccc3ccccc23)cc1 | ? | -6% | ? | / | / | /
CC1=NN(c2ccc(Cl)cc2)C(=O)/C1=C\c1cccn1-c1ccc(S(N)(=O)=O)cc1 | -5% | -67% | ? | -10 | -2 | -32%
O=C(Nc1nc(-c2ccc(Cl)s2)cs1)c1ccncc1 | -12% | 7% | 10µM* | 23 | 15 | -6%
O=C(COc1cccc(C(F)(F)F)c1)NCC(c1ccco1)N1CCCC1 (stereo unspecified) | / | 3% | / | / | / | /
O=C(N/N=C\C=C\c1ccc(Br)cc1)c1ccc2c(c1)OCO2 | -18% | 1% | 0% | 23* | 9.9* | -3%
COc1ccccc1C(=O)NC(=O)COC(=O)c1cccc(C)c1O | ? | -2% | 6% | / | / | /
O=C1CC(c2cccs2)Cc2nc(NCC3CCCO3)ncc21 (stereo unspecified) | 1% | 9% | 63% | 24 | -3 | -5%
COC(=O)CCCC1=CC2=C(c3ccccc3)C(=O)C(C)(OC(=O)C3CCCC3)C(=O)C2=CN1Cc1ccco1 (stereo unspecified) | ? | 1% | 12µM* | -6 | -4 | 4%
CCOC(=O)c1c(C)nc2sc3c(=O)n(-c4ccc(C(C)=O)cc4)cnc3c2c1-c1ccc(OC)cc1 | -6% | 3% | 16% | -6 | 2 | 12%
CCN(CC)C(=O)CCCC(=O)N(CC)CC | -12% | 2% | -15% | 24 | 3 | /
SMILES | Pf growth 48h | SARS PLpro yeast | Pf growth 96h | Shiga inhibitor | CHX counter | NS1 inh
COCCNCC1C(Oc2ccc(Cl)cc2)C(=O)N1c1ccccc1C (stereo unspecified) | ? | 4% | 188% | -10 | -6 | /
COc1ccccc1N1CCN(CC(O)COc2ccc(C)cc2C(C)(C)C)CC1 (stereo unspecified) | / | / | / | -2 | -9 | /
CCCCCCOc1ccc(/C=N/NC(=O)C2CC2)cc1 | ? | -1% | 12% | -7 | -3 | -9%
O=C(NCc1ccccn1)c1ccc([N+](=O)[O-])cc1 | 5% | -11% | -7% | 1 | 0 | 3%
CC(C)(C)c1cc(CCC(=O)NNC(=S)NC(=O)c2ccccc2)cc(C(C)(C)C)c1O | 13µM* | 5µM* | ? | 7 | -1 | -18%
COc1ccc(NC(=O)N2CCCc3ccccc32)cc1 | 47% | -7% | -7% | 122* | 18* | -11%
O=C(N/N=C/c1ccccc1O)C1CC(=O)N(c2ccc(Cl)cc2)C1 (stereo unspecified) | 12µM* | 3% | 77% | -1 | -2 | 3%
